# Values joined by “and” are separate entries in the source; they are usually repeats but may differ in a detail not shown here. Equal values may be shown once. Records with an inconclusive call do not appear. Where a call stands in place of a potency, no number is given. The source holds several records for some structures; these can differ, active in one and inactive in another. Active and inactive are the calls of the source. Calls come from the whole dose curve; as a rule, active = well fitted curve in the direction sought with a large enough effect; inconclusive = small, poorly fitted or top-dose-only effect, or another doubt; inactive = no such curve, though single readings can be large; an effect the other way counts as inactive or inconclusive.
# Tests used:
# [1] = target: Guanine nucleotide-binding protein G(i) subunit alpha-1 (Homo sapiens) (UniProt P63096); test: qHTS Assay for Inhibitors of RGS12 GoLoco Motif Activity (Green Fluorophore) (AID 879);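 note: negative values mean loss of peptide binding seen as reduced polarization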
# Outline: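 Fluorescence polarization assay: 50 nM Gαi1 with 10 nM FITC-labeled RGS12 GoLoco peptide in 10 mM Tris pH 7.5, 150 mM NaCl, 0.1 mM GDP, 0.05% NP40, 10 min at room temperature with compound.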
# [2] = target: Cytochrome P450 2C9 (Homo sapiens) (UniProt P11712); test: qHTS Assay for Inhibitors and Substrates of Cytochrome P450 2C9 (AID 883); note: nearly all actives have a fitted effect of over 60% in size
# Outline: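 Turnover of Luciferin-H (100uM, KM) by 10nM human CYP2C9 was measured over 60 min at 37C with NADPH regeneration; inhibitors and some substrates reduce luminescence. Data normalized to sulphaphenazole 57uM.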
# [3] = target: Cytochrome P450 2D6 (Homo sapiens) (UniProt P10635); test: qHTS Assay for Inhibitors and Substrates of Cytochrome P450 2D6 (AID 891); note: nearly all actives have a fitted effect of over 60% in size; note: potency is the fitted concentration of half-maximal effect
# Outline: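 Human CYP2D6 (5 nM) with 30 uM Luciferin-ME EGE (at Km) in 100 mM KPO4, compound preincubated 10 min, then NADPH regeneration system for 60 min at room temperature. Luciferin read by luminescence; normalized to 1.43 uM quinidine.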
# [4] = target: Cytochrome P450 2C19 (Homo sapiens) (UniProt P33261); test: qHTS Assay for Inhibitors and Substrates of Cytochrome P450 2C19 (AID 899); note: nearly all actives have a fitted effect of over 60% in size
# Outline: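 Reactions contain 5nM enzyme, 10uM Luciferin-H EGE (KM) and 50mM KPO4; compound preincubates 10 min at 37C, NADPH regeneration starts turnover for 60 min. Luminescence after detection reagent gives activity.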
# [5] = Cellular Toxicity (caspase-3) Jurkat (AID 655);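 note: cells exposed to compound for 16 h at 37 °C before reading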; note: potency is the fitted concentration of half-maximal effect
# Outline: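 5000 Jurkat cells/well; compound 16 hr, 37 °C; Caspase-Glo 3/7 added, 20 min RT; luminescence read. Norm: DMSO = 0%, tamoxifen 100 uM = 100%. AC50, Hill model.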
# [6] = Cellular Toxicity (caspase-3) HUV-EC-C (AID 656)
# Outline: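 qHTS; HUV-EC-C, 1000 cells/well; 5 hr settle, 16 hr cmpd, 37°C; Caspase-Glo 3/7, 20 min RT; luminescence. Norm: DMSO = 0%, tamoxifen 100 uM = 100%. Hill-fit AC50.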
# [7] = Cellular Toxicity (caspase-3) SHSY5Y (AID 657);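 note: cells exposed to compound for 16 hours at 37 °C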
# Outline: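 qHTS, SH-SY5Y, 1500 cells/well, 5 h pre-incubation 37 °C; compound 16 h 37 °C; Caspase-Glo 3/7 1 h RT; luminescence. Norm.: DMSO = 0, 10 uM staurosporine = 100%. Hill fit → AC50.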
# [8] = Cellular Toxicity (caspase-3) BJ (AID 658)
# Outline: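 Readout: Caspase-Glo 3/7 luminescence increase in BJ cells after 16 hr treatment at 37 °C. Staurosporine and tamoxifen served as positive controls; AC50 values came from Hill modelling of data normalized to DMSO and 10 uM staurosporine.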
# [9] = Cellular Toxicity (caspase-3) MRC-5 (AID 659); details: Potency: caspase-3 activation; note: potency is the fitted concentration of half-maximal effect
# Outline: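 Concentration-dependent caspase 3/7 activation is measured in human normal lung fibroblasts (MRC-5) following 16-hour treatment. AC50 values come from standard Hill-equation modeling of luminescence normalized to DMSO and 10 uM staurosporine.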
# [10] = Cellular Toxicity (caspase-3) Mesangial (AID 660);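 note: combined caspase 3 and 7 activity read by Caspase-Glo luminescence; cells exposed to compound for 16 h before the caspase read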
# Outline: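 Mesangial cells, 1000/well, 5 h settle at 37 °C; compound 16 h, 37 °C; Caspase-Glo 3/7 reagent 20 min RT; luminescence. Norm.: DMSO = 0%, tamoxifen 100 uM = 100%. AC50, Hill fit.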
# [11] = Cellular Toxicity (caspase-3) N2a (AID 665);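 note: compound exposure lasted 16 h at 37 °C before readout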
# Outline: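 N2a cells, 1500/well, 5 h settle at 37 °C; cpd 16 h, 37 °C; Caspase-Glo 3/7, 1 h RT; luminescence. Norm: DMSO = 0, 10 uM staurosporine = 100%. AC50, Hill fit.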
# [12] = Cellular Toxicity (caspase-3) NIH 3T3 (AID 666);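 note: caspase signal read after 16 h compound exposure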
# Outline: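 Luminescence from aminoluciferin released by caspase-3/7 cleavage of a peptide substrate served as read-out. Mouse fibroblast NIH 3T3 cells were exposed to compounds over a concentration range for 16 hours, and AC50 values came from standard Hill modelling.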
# [13] = Cellular Toxicity (caspase-3) SK-N-SH (AID 661)
# Outline: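 Human neuroblastoma SK-N-SH, 1500 cells/well, 5 hr pre-incubation, then compound 16 hr, 37 °C. Caspase-Glo 3/7 reagent, 1 hr RT, luminescence. Norm. to DMSO/10 uM staurosporine; Hill-fit AC50.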
# [14] = Cellular Toxicity (caspase-3) H-4-II-E (AID 663);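 note: cells exposed to compound for 16 hr before readout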
# Outline: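 Apoptosis induction is scored as increased luminescence from caspase 3/7 substrate cleavage in rat hepatoma H-4-II-E cells exposed to compound for 16 hr. Activity is scaled between DMSO and 100 uM tamoxifen.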
# [15] = Cellular Toxicity (caspase-3) Hek293 (AID 664);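 note: cells exposed to compound for 16 h at 37 °C before readout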
# Outline: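 Cells plated, 5 hr at 37 °C; compounds added; 16 hr at 37 °C; Caspase-Glo 3/7 reagent, 20 min RT; luminescence read. Activation expressed relative to DMSO and 100 uM tamoxifen, AC50 by Hill model.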
# [16] = target: Cytochrome P450 3A4 (Homo sapiens) (UniProt P08684); test: qHTS Assay for Inhibitors and Substrates of Cytochrome P450 3A4 (AID 884); note: series mostly up to about 57 µM; nearly all actives have a fitted effect of over 50% in size
# Outline: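 20 nM human CYP3A4 with 25 uM Luciferin-PPXE (at KM) in 200 mM KPO4, preincubated 10 min with compound; NADPH regeneration started a 60 min RT reaction. Luciferin detected by luminescence, normalized to 57 uM ketoconazole as full inhibition.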
# [17] = Confirmation and Secondary Assay for Modulators of Hemoglobin Beta Chain Splicing at IVS2 654 locus (AID 910);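 note: HeLa cells stably carrying EGFP split by mutant beta-globin IVS2-654 intron; per-well total GFP intensity by laser scanning cytometry after 2-day treatment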
# Outline: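 Readout: per-well total peak green fluorescence (488 nm ex, 500–520 nm em) from objects 5–250 µm, reflecting correct splicing of an EGFP-654 reporter. Compounds were applied for 2 days at 37 °C to overnight-plated HeLa EGFP-654 cells; controls were DMSO and 500 nM IVS2-654 PNA.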
# Sequence of Guanine nucleotide-binding protein G(i) subunit alpha-1 (Homo sapiens) (P63096 whole entry, looked up): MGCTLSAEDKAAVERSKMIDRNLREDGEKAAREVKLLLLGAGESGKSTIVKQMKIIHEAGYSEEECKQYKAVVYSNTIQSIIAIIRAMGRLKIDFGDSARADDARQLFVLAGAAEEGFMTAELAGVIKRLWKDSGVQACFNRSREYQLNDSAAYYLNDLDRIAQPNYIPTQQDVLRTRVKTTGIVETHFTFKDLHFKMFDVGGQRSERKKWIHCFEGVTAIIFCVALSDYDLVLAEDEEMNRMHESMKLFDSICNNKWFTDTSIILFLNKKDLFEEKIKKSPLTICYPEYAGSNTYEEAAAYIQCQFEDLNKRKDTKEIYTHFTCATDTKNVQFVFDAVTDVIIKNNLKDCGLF
# Sequence of Cytochrome P450 3A4 (Homo sapiens) (P08684 whole entry, looked up): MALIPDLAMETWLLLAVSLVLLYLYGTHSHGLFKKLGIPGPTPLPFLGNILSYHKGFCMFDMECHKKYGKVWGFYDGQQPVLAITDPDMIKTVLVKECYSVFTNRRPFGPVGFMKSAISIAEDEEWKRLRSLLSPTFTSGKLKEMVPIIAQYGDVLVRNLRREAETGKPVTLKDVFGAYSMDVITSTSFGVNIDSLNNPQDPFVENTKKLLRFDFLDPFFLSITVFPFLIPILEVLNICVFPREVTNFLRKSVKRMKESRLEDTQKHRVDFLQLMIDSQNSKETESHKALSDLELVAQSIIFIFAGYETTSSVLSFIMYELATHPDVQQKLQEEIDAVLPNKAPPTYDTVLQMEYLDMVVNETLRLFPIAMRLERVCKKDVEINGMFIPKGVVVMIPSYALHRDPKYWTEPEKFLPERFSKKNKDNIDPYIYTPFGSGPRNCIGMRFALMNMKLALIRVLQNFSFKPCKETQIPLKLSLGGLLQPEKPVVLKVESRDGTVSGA
# Sequence of Cytochrome P450 2D6 (Homo sapiens) (P10635 whole entry, looked up): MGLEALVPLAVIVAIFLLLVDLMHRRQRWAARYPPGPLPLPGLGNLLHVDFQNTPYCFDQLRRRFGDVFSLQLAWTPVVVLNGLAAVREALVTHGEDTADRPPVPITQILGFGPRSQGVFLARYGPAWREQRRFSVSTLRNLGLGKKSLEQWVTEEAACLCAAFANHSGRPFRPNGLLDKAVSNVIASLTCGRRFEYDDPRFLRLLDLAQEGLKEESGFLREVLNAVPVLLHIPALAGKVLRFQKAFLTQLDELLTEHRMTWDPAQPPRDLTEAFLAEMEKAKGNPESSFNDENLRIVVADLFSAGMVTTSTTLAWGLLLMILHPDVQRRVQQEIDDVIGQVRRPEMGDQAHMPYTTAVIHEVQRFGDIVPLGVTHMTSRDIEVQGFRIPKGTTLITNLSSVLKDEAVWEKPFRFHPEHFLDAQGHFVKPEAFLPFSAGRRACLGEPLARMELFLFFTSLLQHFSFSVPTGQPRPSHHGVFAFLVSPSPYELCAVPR
# Sequence of Cytochrome P450 2C9 (Homo sapiens) (P11712 whole entry, looked up): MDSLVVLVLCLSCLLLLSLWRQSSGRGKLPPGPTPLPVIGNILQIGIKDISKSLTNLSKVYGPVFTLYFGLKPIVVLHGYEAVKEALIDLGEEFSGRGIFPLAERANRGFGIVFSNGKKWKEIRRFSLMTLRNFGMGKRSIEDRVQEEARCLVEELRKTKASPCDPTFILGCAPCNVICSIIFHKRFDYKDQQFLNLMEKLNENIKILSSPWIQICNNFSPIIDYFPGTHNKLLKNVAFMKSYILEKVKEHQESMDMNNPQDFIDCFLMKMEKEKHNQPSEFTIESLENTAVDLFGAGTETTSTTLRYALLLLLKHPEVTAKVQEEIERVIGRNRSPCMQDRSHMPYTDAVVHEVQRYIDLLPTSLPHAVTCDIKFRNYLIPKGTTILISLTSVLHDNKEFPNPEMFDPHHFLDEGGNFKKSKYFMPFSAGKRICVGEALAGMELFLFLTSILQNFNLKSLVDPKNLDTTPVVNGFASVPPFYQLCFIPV
# Sequence of Cytochrome P450 2C19 (Homo sapiens) (P33261 whole entry, looked up): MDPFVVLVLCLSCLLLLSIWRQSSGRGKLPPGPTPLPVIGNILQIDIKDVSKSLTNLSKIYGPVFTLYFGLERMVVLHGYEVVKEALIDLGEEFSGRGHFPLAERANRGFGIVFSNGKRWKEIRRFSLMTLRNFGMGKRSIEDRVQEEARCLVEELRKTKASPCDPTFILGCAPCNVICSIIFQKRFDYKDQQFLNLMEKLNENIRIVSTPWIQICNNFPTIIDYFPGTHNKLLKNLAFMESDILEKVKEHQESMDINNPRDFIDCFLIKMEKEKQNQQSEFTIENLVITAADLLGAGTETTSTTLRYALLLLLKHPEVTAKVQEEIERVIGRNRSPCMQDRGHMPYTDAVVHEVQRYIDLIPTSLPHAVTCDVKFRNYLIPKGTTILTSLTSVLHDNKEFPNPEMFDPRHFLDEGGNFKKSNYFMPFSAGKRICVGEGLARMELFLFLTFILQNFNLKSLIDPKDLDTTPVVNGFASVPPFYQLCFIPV
SMILES,outcome [1],Potency [2],Potency [3],Potency [4],Potency [5],outcome [6],outcome [7],outcome [8],Potency [9],outcome [10],outcome [11],outcome [12],outcome [13],outcome [14],outcome [15],Potency [16],outcome [17]
CC(C)C(=O)c1c(C(C)C)nn2ccccc12,inactive,inactive,inactive and 39.8 nM (active),inactive,,,,,,,,,,,,,
Cc1c(O)cccc1C(=O)N[C@@H](CSc1ccccc1)[C@H](O)CN1C[C@H]2CCCC[C@H]2C[C@H]1C(=O)NC(C)(C)C,,,,,31.6 µM (active),inactive,inactive,inactive,50.1 µM (active),inactive,inactive,inactive,,,,,
C[C@]12C[C@H](O)[C@H]3[C@@H](CCC4=CC(=O)CC[C@@]43C)[C@@H]1CC[C@@H]2C(=O)CO,,,,,inactive,inactive,inactive,inactive,inactive,inactive,inactive,inactive,inactive,inactive,inactive,,
[Cl][In]([Cl])[Cl],,,,,inactive,inactive,inactive,inactive,inactive,inactive,inactive,inactive,inactive,inactive,inactive,inactive,
Cc1cc(CC(=O)O)n(C)c1C(=O)c1ccc(Cl)cc1,,,,,inactive,inactive,inactive,inactive,inactive,inactive,inactive,inactive,inactive,inactive,inactive,inactive,inactive
NC1CCN(c2cccc(Cl)n2)CC1,inactive,,,,,,,,,,,,,,,,
NC(=O)N/N=C/c1ccc([N+](=O)[O-])o1,,,,,inactive,inactive,inactive,inactive,inactive,inactive,inactive,inactive,inactive,inactive,inactive,,inactive
COC(=O)C1=C(C)NC(C)=C(C(=O)OC)C1c1ccccc1[N+](=O)[O-],inactive,,,,inactive,inactive,,inactive,inactive,inactive,inactive,,inactive,inactive,inactive,,inactive
